This passage reports INHIBITION results from ChEMBL document CHEMBL4513216, “Probing the Open Global Health Chemical Diversity Library for Multistage-Active Starting Points for Next-Generation Antimalarials” (ACS Infect Dis, 2020).

In all, about 69,000 compounds went through this assay and about 8,600 (12%) showed an effect of 50% or more. The sample as a whole holds a higher share of strong results than the screen did.

In this assay the test system is Plasmodium berghei. Briefly: Screen against P. berghei liver stage (PbLuc), transformed with Luciferase, at 10uM. It counts as functional, HepG2. Particulars: tested at 10 uM.
With `COc1ccc(-c2cnc(CN3CCCC3Cn3cccn3)o2)cc1` (stereo not drawn), the INHIBITION is listed as -21.8%.
In the case of `Cc1cnn(C2CCCN(C(=O)c3ccc(NC4CC4)nc3)C2)c1` (stereo not drawn), the INHIBITION is recorded as -22.9%.
Take `Cc1[nH]c2c(C)ccc(C)c2c1CC(=O)NC1CCCNC1=O` (stereo not drawn): the INHIBITION is on record as 35.7%.
Regarding `Cc1noc(C)c1CN1CCOCC12CCN(c1ncccn1)CC2`, the INHIBITION is on record as 47.5%.
For `O=c1ccc2c([nH]1)CCC(NS(=O)(=O)C1CC1)C2` (stereo not drawn), the INHIBITION is 32.5%.
On to `CC(C)c1cc(C(=O)N2CCN(Cc3ccsc3)CC2)n[nH]1`, for which the INHIBITION amounted to 36.3%.
For the molecule `Cc1cnn(CC2CCCCN2C(=O)CC(F)(F)F)c1` (stereo not drawn), the INHIBITION was 9.14%.
For `CCOCC(=O)N1CCC2(CC1)CC(c1ccccc1)CO2` (stereo not drawn), the INHIBITION was found to be 38.5%.
On to `COc1cc(C(=O)N2CCC3(CC2)Nc2ccccc2NC3=O)ccn1`, for which the INHIBITION is recorded as 52.1%.
`Cn1cc(CCNCc2cc(Br)c3c(c2)OCO3)cn1`: the INHIBITION is on record as 37.6%.
Next, `COc1ccc(NC(=O)C(C)n2cncn2)cn1` (stereo not drawn): -33.9%; `Cc1nnc(SCC(=O)NCC(c2ccccc2Cl)N(C)C)s1` (stereo not drawn): -18.5%; `CC(=O)NCc1cc2n(n1)CCN(Cc1cccc(Cl)c1F)C2`: 10.7%.
On to `O=C(NC1CCC(O)CC1)c1ccc2nc(-c3ccccc3)cn2c1` (stereo not drawn), for which the INHIBITION is listed as -25.1%.
For the molecule `CC(C)N1CCO[C@@H]2CN(C(=O)NCc3ccccc3)CC[C@@H]2C1`, the INHIBITION is listed as 32.1%.
The result for `Clc1cccc(-c2noc(CCN3CCN(c4ccncc4)CC3)n2)c1` reads 61.8%; that for `Cc1ncncc1C(=O)NCCN1CCC(C)CC1`, -51.6%; that for `O=C(CN1CCN(CC(O)C2CC2)CC1)NCc1ccc(F)cc1` (stereo not drawn), 1.58%.
Turning to `CCC[C@H]1CN(S(=O)(=O)c2cc(C)ccc2C)C[C@@H]1N`, the INHIBITION is 57.2%.
Turning to `CC(C)Cc1noc(CN2CCCN(C(=O)c3ccccc3Cl)CC2)n1`, the INHIBITION is recorded as 37.2%.
`CNC(=O)[C@@H]1CN(C(=O)COC)C[C@H]1c1ccnc(N2CCCC2)n1`: the INHIBITION is on record as 21.7%.
The result for `Cc1[nH]ncc1CCCNC(=O)Nc1ccccc1` reads 24.6%; that for `Fc1cccc(Cl)c1CN1CCC(c2n[nH]c3ncccc23)CC1`, 24.4%.
As for `Cc1cnc(NC2CCc3c(ccc(=O)n3CC3CC3)C2)nc1` (stereo not drawn), the INHIBITION is 81.5%.
Turning to `COC(=O)c1cccc(C2CNCCN2C)c1` (stereo not drawn), the INHIBITION is 32.7%.
In the case of `CN(C)C(=O)N1C[C@H]2CCC[C@@]2(COc2ccccn2)C1`, the INHIBITION is -9.67%.
The result for `Cn1ncc(C2CC(=O)NCc3nc4ccccn4c32)c1C1CC1` (stereo not drawn) reads 17.6%; that for `CN1CCC2(CC1)CN(C(=O)c1cccnc1)c1ccc(Cl)cc12`, 26.7%; that for `Cn1cc(C(=O)N2CC[C@@H]3[C@@H]2CCN3Cc2ccccc2)cn1`, 5.44%.
In the case of `O=C(COCC(=O)N(c1ccccc1)c1ccccc1)N1CCOCC1`, the INHIBITION is listed as 13.3%.
Regarding `CCC(CC)NC(=O)c1nc2n(n1)-c1ccccc1S(=O)(=O)N2`, the INHIBITION was -9.07%.
For the molecule `O=C1Nc2ccccc2CN(CC=Cc2ccccc2)C12CCNC2` (stereo not drawn), the INHIBITION is given as 35.8%.
Regarding `CN(Cc1ccco1)C(=O)CN1C(=O)c2cc(Cl)c(Cl)cc2C1=O`, the INHIBITION turned out to be 39.2%.
Next, `CN(CCCNC(=O)c1ccccc1OCC(N)=O)CC(F)(F)F`: -52.1%.
The result for `COc1ccc(CNc2c(C)nn(C(C)C)c2C)cc1OC` reads 62.8%.
The result for `O=C1NCC(C(=O)Nc2ncc(Cc3ccccc3F)s2)N1` (stereo not drawn) reads -17.4%; that for `Cc1nn(C)c2c(NCCCn3cccn3)nc(C(C)C)nc12`, 62.3%.
As for `CCNC(=O)NC(=O)CN1CCC(c2c[nH]c3ccc(OC)cc23)CC1`, the INHIBITION was 62.6%.
The result for `COc1c(Br)cccc1CCNC(=O)c1ncoc1C` reads -53.1%.
For the molecule `CCOC1COC2(CCN(Cc3cccc(C#N)c3)CC2)C1` (stereo not drawn), the INHIBITION is recorded as 29.7%.
For the molecule `CCN(CC)c1ccc(CNC(=O)c2cccc(C)n2)cn1`, the INHIBITION was 16.2%.
For the molecule `CC(=O)NCCNC(=O)c1ccc(C)c(-n2cccc2)c1`, the INHIBITION was found to be 10.7%.
As to `CC(C)C1SCC(=O)Nc2c1c(O)nn2C1CCCC1` (stereo not drawn), the INHIBITION was 1.04%.
As for `O=C1O[C@@H]2CN(c3ccc(Cl)cn3)C[C@@H]2N1CCc1ccc(F)cc1`, the INHIBITION is recorded as -2.04%.
On to `Cc1nccc(N2C[C@@H](CN3CCCC3)[C@@H](CO)C2)n1`, for which the INHIBITION was 13%.
For the molecule `Cn1ncc2c(=O)[nH]c(CN(Cc3ccco3)C3CCCC3)nc21`, the INHIBITION was found to be 54.3%.
The result for `COCC(=O)N1CCC(c2csc(NC(C)=O)n2)CC1` reads 17.1%.
Take `COC1CCN(C(=O)CC2CCCC2)CC(=O)N(C)c2ccccc21` (stereo not drawn): the INHIBITION is on record as 3.31%.
With `c1ccc(Cn2ccnc2CN2CCCC2c2noc(C3CC3)n2)cc1` (stereo not drawn), the INHIBITION was determined as 18.6%.
In the case of `CN1CCOC(CN(C(=O)CCc2cnn(C)c2)c2nccs2)C1` (stereo not drawn), the INHIBITION came out at 62.6%.
The result for `COCC(=O)N1CCc2nc(C)nc(NC(C)C)c2CC1` reads 35.8%.
As for `CO[C@@H]1CN(c2ccccc2)S(=O)(=O)[C@@]12CCN(CC1CC1)C2`, the INHIBITION is 22.2%.
In the case of `CC[C@H]1N(CC2CCC2)CCC[C@]12CCC(=O)N2Cc1ccncc1`, the INHIBITION is given as 19.8%.
On to `COc1c(CNCCc2c[nH]c3ccccc23)c(C(C)C)nn1C`, for which the INHIBITION came to 22.5%.
Regarding `COc1cc(CNc2cc(-c3nncn3C)ccn2)cc(OC)c1OC`, the INHIBITION amounted to 53.4%.
As to `O=C(c1cncc(Br)c1)N1CCCc2ccc(F)cc21`, the INHIBITION is 67.4%.
`CSc1ccccc1CN1CCCn2nc(CNC(=O)N(C)C)cc2C1`: the INHIBITION is recorded as -19.4%.
`O=C1c2c(O)cc(O)cc2O[C@@H](c2ccc(O)cc2)[C@@H]1O`: the INHIBITION amounted to 70.8%.
With `CN(C)c1cccc(CNC(=O)Nc2ccc3[nH]nnc3c2)n1`, the INHIBITION came to -4.13%.
As for `Cc1ccc(OCCN(C)Cc2cscn2)cc1`, the INHIBITION is reported as -23.8%.
`COc1cc(C)c(NC(=O)NCCn2cccc2)cc1OC`: the INHIBITION was found to be 52.2%.
For `CC(CN1CCC2(CC1)N=C(N(C)C)NC2=O)c1ccccc1` (stereo not drawn), the INHIBITION is 0.825%.
For the molecule `Cc1nc2cc(F)cc(C(=O)N3CCN(CCO)CC3)c2nc1C`, the INHIBITION is reported as -24%.
`COCCOCC1CCN(C(=O)c2ccc3[nH]cnc3c2)C1` (stereo not drawn): the INHIBITION is -24.9%.
As to `O=C(NCCn1ccnc1)N1CCCC1c1cccs1` (stereo not drawn), the INHIBITION is given as 7.333%.
Next, `Cc1ccsc1C(=O)NCc1ccnc(N2CCN(C)CC2)c1`: 4.45%.
Take `NC(=O)CCn1cc(CNCCCc2ccccc2O)c2ccccc21`: the INHIBITION was determined as 88.5%.
Next, `COCCN1CCC2(CC1)CN(Cc1cccc(C)n1)C(=O)CO2`: 7.53%.
